Only some compounds are listed: those with a hit (about 2.9% of all), similar ones and a draw of the others.
PAFAH1B2 FP inh – blocks human PAF acetylhydrolase 1b catalytic subunit 2; P68402; recombinant PAFAH1B2, FP-rhodamine activity probe, fluorescence polarization; inhibition, % at 3.39 µM; 1.2% of 340,000 active; AID 492953;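 active = inhibition above the mean of all tested compounds plus 3 SD, cut at about 24% in these data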
pPAFAH FP inh – inhibitors of human plasma PAF acetylhydrolase (pPAFAH) | Q13093 | 1.5% of 330,000 active | inhibition, % at 3.39 µM | recombinant pPAFAH, FP-rhodamine probe fluorescence polarization | AID 463082;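 active = inhibition above the mean inhibition across the screen plus 3 SD, cut at about 25% in these data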;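 also: inhibitors block binding of the rhodamine activity-based probe so polarization drops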
Fam108B inh – blocks mouse Fam108B hydrolase in RBBP9 counter-screen. 0.33% of 300,000 active. recombinant Fam108B, FP-Rh probe fluorescence polarization. inhibition, % at 9.51 µM. AID 1947;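 active = inhibition above the screen mean inhibition plus 3 SD, computed separately per campaign, cut at about 18% in these data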;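 also: inhibitors lower polarization as less probe binds the enzyme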
PAFAH2 FP inh – inhibitors of human PAFAH2; recombinant PAFAH2, FP-rhodamine activity probe, fluorescence polarization; inhibition, % at 3.39 µM; 0.99% of 340,000 active; AID 492956;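 active = inhibition above the mean over all tested compounds plus 3 SD, cut at about 30% in these data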;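 also: inhibitors block probe labeling of enzyme so polarization drops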
PME-1 inh – blocks human protein phosphatase methylesterase 1. Q9Y570. recombinant PME-1, FP-Rh probe fluorescence polarization. inhibition, % at 5.9 µM. 0.53% of 320,000 active. AID 2130;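 active = inhibition above the campaign mean of all compounds plus 3 SD, cut at about 26% in these data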;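 also: competitive labeling of PME-1 active site by serine hydrolase directed probe; inhibitors block probe labeling so polarization falls and inhibition rises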
Target sequence (Q9Y570 whole entry, looked up): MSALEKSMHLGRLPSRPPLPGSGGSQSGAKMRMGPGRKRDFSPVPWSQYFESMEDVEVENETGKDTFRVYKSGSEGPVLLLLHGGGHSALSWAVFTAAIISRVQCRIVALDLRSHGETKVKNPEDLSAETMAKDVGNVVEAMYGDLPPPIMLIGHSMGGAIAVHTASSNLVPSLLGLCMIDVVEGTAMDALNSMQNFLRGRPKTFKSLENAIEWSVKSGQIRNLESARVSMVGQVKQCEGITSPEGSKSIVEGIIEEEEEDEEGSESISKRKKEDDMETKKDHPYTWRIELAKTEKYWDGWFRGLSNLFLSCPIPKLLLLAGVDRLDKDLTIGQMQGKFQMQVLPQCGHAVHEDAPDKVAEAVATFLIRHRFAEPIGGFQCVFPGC
PAFAH1B3 FP inh – inhibitors of human PAFAH1B3; Q15102; recombinant PAFAH1B3, FP-rhodamine probe, fluorescence polarization; inhibition, % at 3.39 µM; 0.28% of 340,000 active;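 active = inhibition above the screen-wide average of all tested compounds plus 3 SD, cut at about 25% in these data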
PAFAH2 confirm – confirmation of human PAFAH2 inhibitors | shares compounds with PAFAH2 FP inh | recombinant PAFAH2, FP-rhodamine activity probe, fluorescence polarization | inhibition, % at 3.39 µM | 65% of 2,300 active | AID 493030;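 active = mean inhibition over three repeats above a set limit taken from the earlier primary screen, cut at about 30% in these data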;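 also: inhibitor blocks binding of rhodamine activity probe so polarization falls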
Hits are given with their value; 0 = inactive; - = no result given; + = active, no number.

SMILES	PAFAH1B2 FP inh	pPAFAH FP inh	Fam108B inh	PAFAH2 FP inh	PME-1 inh	PAFAH1B3 FP inh	PAFAH2 confirm
Cc1ccccc1NC(=O)Cc1nc(COC(=O)C(NC(=O)c2ccccc2C)C(C)C)cs1 (stereo unspecified)	0	0	-	0	0	0	-
CC(=O)OCCN1C(=O)c2ccc(-c3nc4ccccc4c(=O)o3)cc2C1=O	0	0	0	53	0	0	46
CCOc1ncccc1C(=O)OCC(=O)Nc1cc(S(=O)(=O)N2CCOCC2)ccc1C	0	0	0	41.7	0	0	38.9
Cc1ccc(S(=O)(=O)/N=C2\C=C(NS(=O)(=O)c3ccccc3)C(=O)c3ccccc32)cc1	0	-	-	30	-	0	0
CN(Cc1cn(Cc2ccccc2)nc1-c1ccc2c(c1)OCO2)Cc1nccn1C	0	0	0	0	0	0	-
O=C(Nc1ccc(Br)cc1)Nc1ccccc1Cl	0	0	0	0	0	0	-
O=C(OCCC12CC3CC(CC(C3)C1)C2)c1ccc(NCc2cc(O)ccc2O)cc1	0	-	-	75	-	0	66
COc1ccc(C(=O)OCC(=O)c2ccc[nH]2)cc1	0	0	-	39.9	0	0	30.7
COc1ccc(C(=O)C(Sc2nnc(C)c(=O)[nH]2)c2ccc(OC)cc2)cc1 (stereo unspecified)	0	0	0	0	0	0	-
COc1cc(NC(=O)[C@@H]2CCCN(S(=O)(=O)c3cccc4cccnc34)C2)cc(OC)c1OC	0	0	0	0	0	0	-
COc1ccc(S(=O)(=O)N2CCOCC2)cc1NC(=O)Cc1c(Cl)cccc1Cl	0	0	0	49	0	0	45
COc1ccc(C(=O)NCC(=O)OCC(=O)NC23CC4CC(CC(C4)C2)C3)cc1	0	0	-	58	-	0	44
CC1(OC(=O)c2cccs2)C(=O)C=C2C=C(C3CC3)OC=C2C1=O (stereo unspecified)	0	0	0	0	0	0	-
Cc1noc(C)c1NC(=O)N(C)C[C@@H]1Oc2c(NC(=O)c3ccncc3)cccc2C(=O)N([C@H](C)CO)C[C@@H]1C	0	0	-	0	-	0	-
CC(C)n1nccc1NC(=O)COC(=O)c1ccc(NC(N)=O)cc1	0	0	-	65	-	0	46
CCCCCCCNC(=O)C1(CC2CC(c3ccc(Cl)cc3)=NO2)CCN(C(=O)c2cc(OCC)c(OCC)c(OCC)c2)CC1 (stereo unspecified)	0	0	0	0	0	0	-
O=c1oc(-c2ccccc2NS(=O)(=O)c2ccc3ccccc3c2)nc2ccccc12	0	0	0	36	0	0	40
O=C(COC(=O)c1ccccc1)NC12CC3CC(CC(C3)C1)C2	0	0	-	79	0	0	89
N#Cc1cccc(NC(=O)COC(=O)c2ccccc2Sc2ccccc2C#N)c1	0	0	0	45	0	0	39
O=C(N/N=C1/C(=O)c2cccc3cccc1c23)c1ccc(Cl)cc1	0	0	0	56	0	0	35
O=C(O)CCN1C(=O)/C(=C\c2ccc(OCc3ccccc3)c(OCc3ccccc3)c2)SC1=S	0	0	0	0	0	0	-
CC(C)(C)c1ccc(S(=O)(=O)CC(O)CSc2nc3c(cc2C#N)CCCC3)cc1 (stereo unspecified)	0	0	0	0	0	0	-
COc1cc(C#Cc2ccc3cc(C(C)(C)O)oc(=O)c3c2)cc(OC)c1	0	0	-	0	0	0	-
COC(C[C@@H](O)C[C@@H](O)[C@@H](C)OCc1ccccc1)OC	0	0	0	0	0	0	-
COc1ccc2c(CC(=O)N3CCN(S(=O)(=O)c4ccc(F)cc4)CC3)coc2c1	0	0	-	0	0	0	-
SMILES	PAFAH1B2 FP inh	pPAFAH FP inh	Fam108B inh	PAFAH2 FP inh	PME-1 inh	PAFAH1B3 FP inh	PAFAH2 confirm
CC(=O)Nc1ccc(NC(=O)CC(C)n2ccnc2)cc1 (stereo unspecified)	0	0	0	+	0	0	0
CCC(C)C(NC(=O)C1CCC(=O)N1C(=O)OCc1ccccc1)C(=O)NC(Cc1ccccc1)C(N)=O (stereo unspecified)	0	0	0	77.7	0	0	64.3
COc1cccc(NC(=O)COC(=O)c2ccccc2SCC(=O)N2CCCC2)c1	0	0	0	82	0	0	81
COc1ccc(C(=O)OCC(=O)Nc2ccc(N3CCOCC3)cc2)cc1OC	0	0	-	0	0	0	-
O=C(CCS(=O)(=O)c1ccc(Cl)cc1)N1CCN(S(=O)(=O)c2cccs2)CC1	0	0	0	51	0	0	40
CC[C@]12c3[nH]c4ccc(OC)cc4c3CCN1C(=O)C(CC(=O)NCCN1CCOCC1)C[C@@H]2C(=O)N1CCN(C(=O)c2ccco2)CC1 (stereo partly specified)	0	0	-	0	-	0	-
CSCCC(NS(=O)(=O)c1ccc(Cl)c(Cl)c1)C(=O)O (stereo unspecified)	0	0	0	68	0	0	71
